In all, about 53,000 sequences went through this assay and about 3,700 (7%) were called active. Only a selection was taken, and actives are over-represented in it overall. A number with no mark means an inactive call.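 How the source made its calls: active means gene knockdowns whose robust z-score for IL-1 alpha signal is at least 2 or at most -2, so actives lie on both sides; inactive means the rest.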
Test: Components of the Cytosolic LPS Sensing Pathway: Gene Identification via Genome-wide siRNA Screen;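 further: robust z of the log signal after scaling to non-targeting control siRNA wells of the plate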
Conditions: RAW264.7 macrophages, IL-1a HTRF, actives lie on both sides, screened at 100 nM (by protocol), cells primed 5 h with Pam3CSK4 first
Summary of the method: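 Using IL-1a HTRF as read-out, the screen measured release from RAW264.7 cells after 48h siRNA knockdown (100 nM), 5 h Pam3CSK4 priming and 24 h cytosolic LipidA. Values were expressed relative to negative-control wells as robust z-scores.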

| Sequence | z-score |
| --- | --- |
| CAUUGGUAUUGCCAAGGCATT against Olfr1330 | 0.373 |
| GGACAUAAUCAAAGACAUCTT against Ddc | 1.15 |
| GCCAUGUUCUUUGCUCCCATT against Pigl | -1.8 |
| GCAUCUCAAGACGAUGGAUTT against Akap8l | 2.3 (active) |
| CGGUCAUUAAAACUUACAGTT against Hells | 2.69 (active) |
| CCUGGAAUGUAUUUGUUAUTT against Nkain2 | 0.0256 |
| GGAGAAAUGUCAGUGCGAUTT against Mlc1 | 0.431 |
| GGCUCUUGAUACGAAUGUATT against Aadac | -0.44 |
| GGUGCAGAAUGCAAUGGAUTT against Ing3 | 2.51 (active) |
| GGCGGAAAAAAAAGUAAUATT against Crebzf | 0.926 |
| GCAUCUACUCCCUAUAGACTT against Nin | 0.322 |
| GCUGUGUUAGGAUUGUCCATT against Olfr553 | 0.252 |
| GGAGGAUCUUUCAAAGAGATT against Egfl8 | 0.763 |
| GGAGACAAUGGACAAGAAGTT against Dnal4 | 0.272 |
| GGAGAUGGAUAAUUACGAGTT against Ift27 | 0.344 |
| GGAGAUGUAACCAUAGGCCTT against Dctn6 | 2.07 (active) |
| CCACCAGAUACAUAUUUGUTT against Gnpnat1 | -0.352 |
| GGCAUCUAUACCAGUAAUATT against Mllt6 | -0.562 |
| GGAGAUUGAACAGUCAAACTT against Pex5 | 3.01 (active) |
| CCUGAACGUGAGUGGAGAATT against Man1c1 | -0.8 |
| GGAAGAAAACACCAUUUUUTT against Irf6 | 3.12 (active) |
| GGUUGUGUUUACCAUGAAGTT against Rps6ka6 | 0.684 |
| GGAUUUUUAUGAUAGUGACTT against Slc4a1ap | -0.747 |
| GGCCAUUGUUGAAAUGUACTT against Myh14 | 0.175 |
| GGUUUCAUUUGGAUUUGCATT against Glyr1 | 0.491 |
| GGUAGAGACCGCAUAGAAATT against Aqp8 | 2 |
| GCGCAGAUAUCCUGGUUUGTT against Dhx36 | 2.28 (active) |

| Sequence | z-score |
| --- | --- |
| CGGCUCAUCCGAUAUAUCCTT against Hcn2 | -1.39 |
| CCGCUCACUUCUUGAAUAUTT against Rnf125 | 0.388 |
| CCGCUUUCGGCAAGUAUGGTT against Rbmxl2 | 1.64 |
| CCUGUCGUUCCUCCUUACATT against Sec11a | -1.29 |
| GCUGUGCAAGGUGAGGAAATT against Rps4l | 1.25 |
| GGAUGUCACUCUUGCAUUGTT against Olfr948 | 0.75 |
| CGCAGUUAUAUUCCACCACTT against Slain1 | -0.317 |
| GGAUAUGGUUAAAGCCAAATT against Zg16 | -0.172 |
| GGAGGAUAUAAAAAAGAAGTT against L2hgdh | 0.00317 |
| GCCAAGGUUAUCAUGAAUGTT against F13a1 | -0.141 |
| GGAAGCAUCUCAUUAUUCATT against Lamp2 | 0.0306 |
| CCCUAAUUCAUUAGCUAUATT against Dhdds | 0.111 |
| GCUCUAUAUCCAGGAAACUTT against Krtap6-2 | 0.0521 |
| GGAAGAGUGACUUGUGCAATT against Slc28a2 | 0.0125 |
| GCGAAGUCAUCAAAUUUUCTT against Abcb11 | 0.622 |
| GGAAAUAUUGUCAUCAUGGTT against Olfr1302 | -0.483 |
| GGCUAUUGUACAACUUAUATT against Pafah1b2 | 2.1 (active) |
| GGAAACACCAGAGAAGUCCTT against Etf1 | -0.56 |
| GGAAGGAUUGCCUUUAGGATT against Rbm12b2 | 0.29 |
| GGAUAUGUGUUCAUCCUGUTT against Lrrc18 | 0.0347 |
| GCUAUUUCUGCCUUUAGUCTT against Scamp5 | -0.0682 |
| GGAACGUGGAUCUUUUUAUTT against Wiz | 2.42 (active) |
| GGUUGUACUUGUUUUUCCUTT against Dtwd1 | 1.35 |
| GGAGUAUUCAACAUUUGUATT against Trim11 | -0.523 |
| GACCACACUCAUCCAGGCUTT against Gtpbp6 | 0.817 |
| GGGAAGGAUGACCUAACAATT against Gpatch4 | -0.839 |
| GGUUGUAGGAGAGGAAGCCTT against Apobr | -0.572 |

Reference: PubChem BioAssay AID1508600 (Functional Genomics Laboratory (NCATS/FGL), 2020)
